# Measured values reported in PubChem BioAssay (EPA / NIEHS).
# Results filed as inconclusive are left out. Activity calls are given as the source filed them. The calls were made as follows, unless noted: active = hit-call score of the fitted dose curve at least 0.9, where 1 is the maximum; inconclusive = response in the unintended direction; inactive = score below 0.9.
# Legend:
# [1] = biological target: Cytochrome P450 2C19 (Homo sapiens) (UniProt P33261); experiment: NVS_ADME_hCYP2C19: NovaScreen (NVS) CYP450-related Enzyme Activity (ADME) Assay for human CYP2C19 (AID 2283113);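 also: potency for inhibition seen as loss of fluorescent signal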
# Method in brief: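 Compounds first screened in duplicate at 10 uM, then confirmed in concentration series. Insect-cell-expressed human CYP2C19 turned over a fluorogenic substrate, and fluorescence was read after 1 h. Inhibition taken as signal loss relative to acetonitrile.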
# [2] = biological target: rat CYP2A1, Cyp2a1 (gene 24894) (UniProt P11711); experiment: NVS_ADME_rCYP2A1: NovaScreen (NVS) CYP450-related Enzyme Activity (ADME) Assay for rat CYP2A1 (AID 2283114; active = hit-call score of the fitted dose curve at least 0.9, where 1 is the maximum; inactive = score below 0.9)
# Method in brief: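 Recombinant rat CYP2A1, cell-free, fluorogenic substrate turnover read by fluorescence intensity 0.75 h after dosing. Primary screen at 10 uM in duplicate; actives rerun as concentration-response up to 20 uM; loss of signal versus acetonitrile control.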
# [3] = biological target: rat CYP1A2, Cyp1a2 (gene 24297) (UniProt P04799); experiment: NVS_ADME_rCYP1A2: NovaScreen (NVS) CYP450-related Enzyme Activity (ADME) Assay for rat CYP1A2 (AID 2283115)
# Method in brief: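 Cell-free recombinant rat enzyme with fluorogenic substrate, read by fluorescence intensity 1 hour after dosing. Loss of signal versus acetonitrile negative control; primary screen at 10 uM in duplicate, actives followed in concentration series.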
# [4] = test system: rat CYP2B1, gene 24300; experiment: NVS_ADME_rCYP2B1: NovaScreen (NVS) CYP450-related Enzyme Activity (ADME) Assay for rat CYP2B1 (AID 2283117)
# Method in brief: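 Recombinant rat CYP2B1 with fluorogenic substrate, read at 0.75 h. Primary screen in duplicate at 10 uM; compounds meeting threshold (e.g., 30% inhibition) re-run in concentration-response up to 20 uM. Fitted against acetonitrile control.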
# [5] = biological target: rat CYP2C11, Cyp2c11 (gene 29277) (UniProt P08683); experiment: NVS_ADME_rCYP2C11: NovaScreen (NVS) CYP450-related Enzyme Activity (ADME) Assay for rat CYP2C11 (AID 2283118)
# Method in brief: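 Cell-free recombinant rat enzyme with fluorescent substrate; readout 0.33 h after dosing, loss of signal versus acetonitrile control. Initial duplicate single-point at 10 uM; actives rerun in concentration series.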
# [6] = biological target: rat CYP2C12, Cyp2c12 (gene 25011) (UniProt P11510); experiment: NVS_ADME_rCYP2C12: NovaScreen (NVS) CYP450-related Enzyme Activity (ADME) Assay for rat CYP2C12 (AID 2283119)
# Method in brief: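 Cell-free recombinant rat CYP2C12 activity read by fluorescence 0.5 h after dosing; loss of signal versus acetonitrile control. Primary screen in duplicate at 10 uM; actives then run in concentration-response format.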
# [7] = test system: rat CYP2C6, gene 293989; experiment: NVS_ADME_rCYP2C6: NovaScreen (NVS) CYP450-related Enzyme Activity (ADME) Assay for rat CYP2C6 (AID 2283120)
# Method in brief: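 Cell-free recombinant rat CYP2C6 with fluorogenic substrate, read by fluorescence 1 h after dosing; acetonitrile as negative control. Primary screen at 10 uM in duplicate, actives then in concentration-response up to 20 uM.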
# [8] = biological target: rat CYP2C13, Cyp2c13 (gene 171521) (UniProt P20814); experiment: NVS_ADME_rCYP2C13: NovaScreen (NVS) CYP450-related Enzyme Activity (ADME) Assay for rat CYP2C13 (AID 2283121)
# Method in brief: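 Recombinant rat CYP2C13 with fluorogenic substrate, 0.75 h cell-free incubation; primary screen in duplicate at 10 uM, actives followed in concentration series. Fluorescence loss relative to acetonitrile control indicates inhibition.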
# [9] = biological target: rat CYP2A2, Cyp2a2 (gene 24895) (UniProt P15149); experiment: NVS_ADME_rCYP2A2: NovaScreen (NVS) CYP450-related Enzyme Activity (ADME) Assay for rat CYP2A2 (AID 2283116)
# Method in brief: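 Cell-free recombinant rat CYP2A2 activity with fluorogenic substrate, fluorescence read 0.2 h after dosing. Chemicals screened at 10 uM in duplicate, hits then run in concentration-response up to 20 uM; signal loss versus acetonitrile baseline.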
# Sequence of rat CYP2A1, Cyp2a1 (gene 24894) (P11711 whole entry, looked up): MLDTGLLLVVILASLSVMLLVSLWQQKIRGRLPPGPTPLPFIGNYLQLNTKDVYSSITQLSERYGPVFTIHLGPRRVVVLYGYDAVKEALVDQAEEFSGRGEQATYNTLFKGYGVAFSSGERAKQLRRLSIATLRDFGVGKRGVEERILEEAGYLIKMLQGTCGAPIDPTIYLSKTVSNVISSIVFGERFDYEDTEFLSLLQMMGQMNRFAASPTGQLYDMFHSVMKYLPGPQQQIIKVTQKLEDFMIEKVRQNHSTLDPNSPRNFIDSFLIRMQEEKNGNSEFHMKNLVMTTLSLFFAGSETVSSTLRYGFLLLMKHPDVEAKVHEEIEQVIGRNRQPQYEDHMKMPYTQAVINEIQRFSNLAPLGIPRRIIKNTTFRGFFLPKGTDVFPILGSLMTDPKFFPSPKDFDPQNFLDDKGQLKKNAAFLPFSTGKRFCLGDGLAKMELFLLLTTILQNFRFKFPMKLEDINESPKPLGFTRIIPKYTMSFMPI
# Sequence of rat CYP2C11, Cyp2c11 (gene 29277) (P08683 whole entry, looked up): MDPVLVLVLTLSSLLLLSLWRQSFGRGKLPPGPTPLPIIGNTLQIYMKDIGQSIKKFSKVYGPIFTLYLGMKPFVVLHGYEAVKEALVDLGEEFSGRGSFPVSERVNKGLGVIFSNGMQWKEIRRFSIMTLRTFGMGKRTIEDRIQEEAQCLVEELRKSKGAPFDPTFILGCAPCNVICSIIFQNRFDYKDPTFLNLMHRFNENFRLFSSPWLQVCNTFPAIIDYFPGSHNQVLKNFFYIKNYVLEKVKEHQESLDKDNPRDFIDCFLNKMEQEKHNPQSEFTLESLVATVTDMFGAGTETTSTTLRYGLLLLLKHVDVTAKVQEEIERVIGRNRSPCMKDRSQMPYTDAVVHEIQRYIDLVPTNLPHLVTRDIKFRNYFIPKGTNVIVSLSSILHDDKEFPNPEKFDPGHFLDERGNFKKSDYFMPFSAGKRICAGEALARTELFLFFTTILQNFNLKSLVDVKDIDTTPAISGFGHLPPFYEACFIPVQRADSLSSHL
# Sequence of rat CYP2C12, Cyp2c12 (gene 25011) (P11510 whole entry, looked up): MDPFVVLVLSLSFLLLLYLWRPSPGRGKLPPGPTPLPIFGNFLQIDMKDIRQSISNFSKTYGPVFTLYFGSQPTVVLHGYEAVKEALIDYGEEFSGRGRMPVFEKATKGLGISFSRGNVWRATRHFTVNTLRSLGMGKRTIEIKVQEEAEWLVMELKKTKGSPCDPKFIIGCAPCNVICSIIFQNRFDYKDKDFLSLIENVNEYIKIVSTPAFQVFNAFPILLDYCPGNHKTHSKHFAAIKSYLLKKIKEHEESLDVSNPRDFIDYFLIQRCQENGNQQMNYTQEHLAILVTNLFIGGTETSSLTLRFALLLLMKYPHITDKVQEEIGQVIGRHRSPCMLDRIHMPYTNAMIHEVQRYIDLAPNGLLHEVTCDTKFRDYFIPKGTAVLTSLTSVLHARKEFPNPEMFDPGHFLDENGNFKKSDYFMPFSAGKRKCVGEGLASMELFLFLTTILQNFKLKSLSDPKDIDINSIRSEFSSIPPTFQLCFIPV
# Sequence of rat CYP2A2, Cyp2a2 (gene 24895) (P15149 whole entry, looked up): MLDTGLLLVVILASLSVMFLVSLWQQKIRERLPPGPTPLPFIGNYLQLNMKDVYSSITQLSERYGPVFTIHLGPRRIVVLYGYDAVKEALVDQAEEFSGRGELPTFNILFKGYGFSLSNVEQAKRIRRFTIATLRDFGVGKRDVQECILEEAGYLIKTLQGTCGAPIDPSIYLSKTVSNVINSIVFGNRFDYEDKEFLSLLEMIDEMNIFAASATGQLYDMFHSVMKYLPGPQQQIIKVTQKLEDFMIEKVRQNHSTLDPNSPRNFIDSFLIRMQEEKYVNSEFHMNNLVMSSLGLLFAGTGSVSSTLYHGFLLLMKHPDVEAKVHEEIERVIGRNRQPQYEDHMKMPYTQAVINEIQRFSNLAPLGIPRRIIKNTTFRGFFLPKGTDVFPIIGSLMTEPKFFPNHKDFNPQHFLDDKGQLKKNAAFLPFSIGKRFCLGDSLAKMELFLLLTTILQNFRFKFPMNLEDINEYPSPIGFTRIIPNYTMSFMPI
# Sequence of rat CYP1A2, Cyp1a2 (gene 24297) (P04799 whole entry, looked up): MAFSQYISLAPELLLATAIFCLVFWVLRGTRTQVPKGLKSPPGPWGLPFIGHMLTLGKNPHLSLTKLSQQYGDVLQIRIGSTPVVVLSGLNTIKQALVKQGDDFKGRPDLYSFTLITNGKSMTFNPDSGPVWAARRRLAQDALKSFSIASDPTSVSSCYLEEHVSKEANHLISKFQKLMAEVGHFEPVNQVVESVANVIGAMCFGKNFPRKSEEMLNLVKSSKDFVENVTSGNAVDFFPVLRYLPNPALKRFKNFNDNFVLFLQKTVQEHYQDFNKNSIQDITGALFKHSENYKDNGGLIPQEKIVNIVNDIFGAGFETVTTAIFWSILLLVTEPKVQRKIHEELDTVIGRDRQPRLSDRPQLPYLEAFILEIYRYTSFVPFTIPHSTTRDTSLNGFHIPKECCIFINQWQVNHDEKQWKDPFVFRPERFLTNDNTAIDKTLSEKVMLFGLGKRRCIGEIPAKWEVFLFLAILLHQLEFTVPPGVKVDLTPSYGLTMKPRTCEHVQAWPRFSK
# Sequence of rat CYP2C13, Cyp2c13 (gene 171521) (P20814 whole entry, looked up): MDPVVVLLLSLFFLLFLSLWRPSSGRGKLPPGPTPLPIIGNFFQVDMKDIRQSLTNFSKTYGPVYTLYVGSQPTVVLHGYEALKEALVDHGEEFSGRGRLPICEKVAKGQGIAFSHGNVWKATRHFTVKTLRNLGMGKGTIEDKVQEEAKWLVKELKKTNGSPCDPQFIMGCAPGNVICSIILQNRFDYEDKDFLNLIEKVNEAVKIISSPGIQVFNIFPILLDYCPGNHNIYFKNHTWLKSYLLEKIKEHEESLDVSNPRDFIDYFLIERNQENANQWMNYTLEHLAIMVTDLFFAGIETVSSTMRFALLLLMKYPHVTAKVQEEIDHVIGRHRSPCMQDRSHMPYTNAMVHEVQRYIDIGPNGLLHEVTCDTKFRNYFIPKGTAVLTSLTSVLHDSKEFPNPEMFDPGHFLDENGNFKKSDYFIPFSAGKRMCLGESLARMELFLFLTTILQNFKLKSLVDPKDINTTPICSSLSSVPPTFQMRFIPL
compound,measurement,setting,value
COP(=S)(OC)Oc1ccc([N+](=O)[O-])c(C)c1,AC50,[1],168 nM (active)
same,AC50,[2],3840 nM (active)
same,outcome,[3],inactive
same,AC50,[4],1170 nM (active)
same,AC50,[5],392 nM (active)
same,AC50,[6],8050 nM (active)
same,AC50,[7],177 nM (active)
same,AC50,[8],10000 nM (active)
CO/N=C(/C1=NOCCO1)c1ccccc1Oc1ncnc(Oc2ccccc2Cl)c1F,AC50,[1],1410 nM (active)
same,AC50,[2],1570 nM (active)
same,AC50,[5],779 nM (active)
same,AC50,[7],1740 nM (active)
CCCN(CC)CC1COC2(CCC(C(C)(C)C)CC2)O1 (stereo unspecified),outcome,[9],inactive
same,outcome,[4],inactive
O=C1C2CC=CCC2C(=O)N1SC(Cl)(Cl)Cl (stereo unspecified),AC50,[1],16000 nM (active)
same,outcome,[6],inactive
CCNP(=S)(OC)O/C(C)=C/C(=O)OC(C)C (stereo unspecified),AC50,[1],107 nM (active)
same,AC50,[9],6860 nM (active)
same,AC50,[4],1450 nM (active)
same,AC50,[5],1240 nM (active)
same,AC50,[6],10000 nM (active)
same,AC50,[7],151 nM (active)
same,AC50,[8],7310 nM (active)
CC(C)Oc1cccc(NC(=O)c2ccccc2C(F)(F)F)c1,AC50,[1],4900 nM (active)
same,outcome,[2],inactive
N#Cc1c[nH]cc1-c1cccc2c1OC(F)(F)O2,outcome,[3],inactive
